{
  "source": "paper PMC11006913",
  "note": "Numbering of substitutions follows the chain as printed.",
  "data": [
    {"target": "T1, SIX6 (Homo sapiens, UniProt O95475 114-200, H141N)", "T1 sequence": "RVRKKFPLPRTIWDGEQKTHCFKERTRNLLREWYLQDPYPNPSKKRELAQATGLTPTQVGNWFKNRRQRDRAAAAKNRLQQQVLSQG", "experiment": "PBM; 200 nM protein, PBS", "conditions": "dsDNA, one strand shown", "values": [
      {"sequence": "CATAACAC", "binding signal": "10 upbm affinity estimate (log intensity, higher = more binding, comparable within an allelic series)"},
      {"sequence": "AACGATAC", "binding signal": "11.1 upbm affinity estimate (log intensity, higher = more binding, comparable within an allelic series)"},
      {"sequence": "CTGATACA", "binding signal": "11 upbm affinity estimate (log intensity, higher = more binding, comparable within an allelic series)"},
      {"sequence": "CGATACAC", "binding signal": "11.1 upbm affinity estimate (log intensity, higher = more binding, comparable within an allelic series)"},
      {"sequence": "CATATCAC", "binding signal": "11.1 upbm affinity estimate (log intensity, higher = more binding, comparable within an allelic series)"},
      {"sequence": "GCGATACC", "binding signal": "11 upbm affinity estimate (log intensity, higher = more binding, comparable within an allelic series)"}
    ]},
    {"target": "T2, SIX6 (Homo sapiens, UniProt O95475 114-200, T165P)", "T2 sequence": "T1 sequence with N28H, T52P", "experiment": "PBM; 200 nM protein, PBS", "conditions": "dsDNA, one strand shown", "values": [
      {"sequence": "CCGGATAC", "binding signal": "9.26 upbm affinity estimate (log intensity, higher = more binding, comparable within an allelic series)"},
      {"sequence": "GGATCCCC", "binding signal": "9.23 upbm affinity estimate (log intensity, higher = more binding, comparable within an allelic series)"},
      {"sequence": "CAGGATCA", "binding signal": "9.29 upbm affinity estimate (log intensity, higher = more binding, comparable within an allelic series)"},
      {"sequence": "CCGTATCC", "binding signal": "9.24 upbm affinity estimate (log intensity, higher = more binding, comparable within an allelic series)"},
      {"sequence": "CCGGATCG", "binding signal": "9.19 upbm affinity estimate (log intensity, higher = more binding, comparable within an allelic series)"},
      {"sequence": "GGGGATAC", "binding signal": "9.17 upbm affinity estimate (log intensity, higher = more binding, comparable within an allelic series)"},
      {"sequence": "CCGATACG", "binding signal": "9.12 upbm affinity estimate (log intensity, higher = more binding, comparable within an allelic series)"},
      {"sequence": "CCCCTATC", "binding signal": "9.29 upbm affinity estimate (log intensity, higher = more binding, comparable within an allelic series)"},
      {"sequence": "AAGGATCC", "binding signal": "9.15 upbm affinity estimate (log intensity, higher = more binding, comparable within an allelic series)"},
      {"sequence": "GGATCGGA", "binding signal": "9.23 upbm affinity estimate (log intensity, higher = more binding, comparable within an allelic series)"},
      {"sequence": "CGGATCAG", "binding signal": "9.26 upbm affinity estimate (log intensity, higher = more binding, comparable within an allelic series)"},
      {"sequence": "CCTGGATC", "binding signal": "9.18 upbm affinity estimate (log intensity, higher = more binding, comparable within an allelic series)"},
      {"sequence": "CGCGGATC", "binding signal": "9.18 upbm affinity estimate (log intensity, higher = more binding, comparable within an allelic series)"},
      {"sequence": "CGTGATCC", "binding signal": "9.16 upbm affinity estimate (log intensity, higher = more binding, comparable within an allelic series)"},
      {"sequence": "CTGGATCC", "binding signal": "9.18 upbm affinity estimate (log intensity, higher = more binding, comparable within an allelic series)"},
      {"sequence": "CGGATCGC", "binding signal": "9.17 upbm affinity estimate (log intensity, higher = more binding, comparable within an allelic series)"},
      {"sequence": "AGGGGATC", "binding signal": "9.22 upbm affinity estimate (log intensity, higher = more binding, comparable within an allelic series)"},
      {"sequence": "GAGGGATC", "binding signal": "9.26 upbm affinity estimate (log intensity, higher = more binding, comparable within an allelic series)"},
      {"sequence": "GCTATCAC", "binding signal": "9.24 upbm affinity estimate (log intensity, higher = more binding, comparable within an allelic series)"},
      {"sequence": "GAGGATCC", "binding signal": "9.19 upbm affinity estimate (log intensity, higher = more binding, comparable within an allelic series)"},
      {"sequence": "GATATGGC", "binding signal": "9.27 upbm affinity estimate (log intensity, higher = more binding, comparable within an allelic series)"},
      {"sequence": "GGGATCCA", "binding signal": "9.27 upbm affinity estimate (log intensity, higher = more binding, comparable within an allelic series)"},
      {"sequence": "CCGGATCA", "binding signal": "9.33 upbm affinity estimate (log intensity, higher = more binding, comparable within an allelic series)"},
      {"sequence": "CGATCCGC", "binding signal": "9.21 upbm affinity estimate (log intensity, higher = more binding, comparable within an allelic series)"},
      {"sequence": "GGATCCGA", "binding signal": "9.08 upbm affinity estimate (log intensity, higher = more binding, comparable within an allelic series)"},
      {"sequence": "CGGATACC", "binding signal": "9.26 upbm affinity estimate (log intensity, higher = more binding, comparable within an allelic series)"},
      {"sequence": "CCGGTATC", "binding signal": "9.21 upbm affinity estimate (log intensity, higher = more binding, comparable within an allelic series)"},
      {"sequence": "ACTACAAT", "binding signal": "10.1 upbm affinity estimate (log intensity, higher = more binding, comparable within an allelic series)"},
      {"sequence": "CGATACCG", "binding signal": "9.14 upbm affinity estimate (log intensity, higher = more binding, comparable within an allelic series)"},
      {"sequence": "GGATCCAC", "binding signal": "9.18 upbm affinity estimate (log intensity, higher = more binding, comparable within an allelic series)"},
      {"sequence": "GATCCCCA", "binding signal": "9.34 upbm affinity estimate (log intensity, higher = more binding, comparable within an allelic series)"},
      {"sequence": "CCCGATAC", "binding signal": "9.17 upbm affinity estimate (log intensity, higher = more binding, comparable within an allelic series)"},
      {"sequence": "GCGATACC", "binding signal": "9.27 upbm affinity estimate (log intensity, higher = more binding, comparable within an allelic series)"}
    ]},
    {"target": "T3, SIX6 (Homo sapiens, UniProt O95475 114-200, T165G)", "T3 sequence": "T1 sequence with N28H, T52G", "experiment": "PBM; 200 nM protein, PBS", "conditions": "dsDNA, one strand shown", "values": [
      {"sequence": "CATAACAC", "binding signal": "10.3 upbm affinity estimate (log intensity, higher = more binding, comparable within an allelic series)"},
      {"sequence": "AACGATAC", "binding signal": "11.2 upbm affinity estimate (log intensity, higher = more binding, comparable within an allelic series)"},
      {"sequence": "CATATCAC", "binding signal": "11.1 upbm affinity estimate (log intensity, higher = more binding, comparable within an allelic series)"}
    ]},
    {"target": "T4, SIX6 (Homo sapiens, UniProt O95475 114-200, T139Q)", "T4 sequence": "T1 sequence with T26Q, N28H", "experiment": "PBM; 200 nM protein, PBS", "conditions": "dsDNA, one strand shown", "values": [
      {"sequence": "CATAACAC", "binding signal": "10.4 upbm affinity estimate (log intensity, higher = more binding, comparable within an allelic series)"},
      {"sequence": "AACGATAC", "binding signal": "11.2 upbm affinity estimate (log intensity, higher = more binding, comparable within an allelic series)"},
      {"sequence": "CGATACAC", "binding signal": "11.2 upbm affinity estimate (log intensity, higher = more binding, comparable within an allelic series)"},
      {"sequence": "GCGATACC", "binding signal": "11.1 upbm affinity estimate (log intensity, higher = more binding, comparable within an allelic series)"}
    ]},
    {"target": "T5, SIX6 (Homo sapiens, UniProt O95475 114-200, T165A)", "T5 sequence": "T1 sequence with N28H, T52A", "experiment": "PBM; 200 nM protein, PBS", "conditions": "dsDNA, one strand shown", "values": [
      {"sequence": "CATAACAC", "binding signal": "10.1 upbm affinity estimate (log intensity, higher = more binding, comparable within an allelic series)"},
      {"sequence": "AACGATAC", "binding signal": "11 upbm affinity estimate (log intensity, higher = more binding, comparable within an allelic series)"},
      {"sequence": "CTGATACA", "binding signal": "11 upbm affinity estimate (log intensity, higher = more binding, comparable within an allelic series)"},
      {"sequence": "CGATACAC", "binding signal": "11 upbm affinity estimate (log intensity, higher = more binding, comparable within an allelic series)"},
      {"sequence": "CATATCAC", "binding signal": "11 upbm affinity estimate (log intensity, higher = more binding, comparable within an allelic series)"}
    ]}
  ]
}
